Screening results: PubChem, National Center for Advancing Translational Sciences (NCATS)
This is a sample that favours compounds with a hit; in the whole collection about 7.5% have one here.
FLuc counter – counter-screen for miR-21 project: firefly luciferase inhibitors or activators; P08659; purified FLuc, Km substrates, luminescence inhibition; Potency, µM (top dose mostly 57.5 µM), inactives show at the highest dose activity change, negative = inhibition, most hits filed as inhibitors; 360,000 tested, 6.9% active;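 note: plate controls were vehicle for no effect and reference inhibitor for full effect; nearly all actives have a fitted effect of over 55% in size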
Target sequence (P08659 whole entry, looked up): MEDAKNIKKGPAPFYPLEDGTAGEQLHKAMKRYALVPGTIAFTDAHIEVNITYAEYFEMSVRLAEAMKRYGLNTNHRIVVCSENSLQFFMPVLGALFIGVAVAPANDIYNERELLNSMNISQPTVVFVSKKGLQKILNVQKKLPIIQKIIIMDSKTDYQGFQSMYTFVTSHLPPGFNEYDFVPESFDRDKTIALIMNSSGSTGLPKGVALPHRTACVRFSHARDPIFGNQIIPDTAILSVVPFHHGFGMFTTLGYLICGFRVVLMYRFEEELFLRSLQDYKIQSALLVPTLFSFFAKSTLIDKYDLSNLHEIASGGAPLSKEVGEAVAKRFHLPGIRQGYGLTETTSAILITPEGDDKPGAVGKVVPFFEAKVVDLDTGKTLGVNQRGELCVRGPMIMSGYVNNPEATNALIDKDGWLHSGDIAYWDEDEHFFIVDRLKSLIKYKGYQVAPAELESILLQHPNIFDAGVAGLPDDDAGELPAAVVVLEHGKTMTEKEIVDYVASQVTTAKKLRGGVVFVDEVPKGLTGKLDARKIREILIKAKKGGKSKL
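Purified P. pyralis luciferase, 10 nM final, with Km-level 10 uM D-luciferin and 10 uM ATP in 50 mM Tris acetate pH 7.5, 10 mM Mg acetate, 0.01% Tween-20, 0.05% BSA; 6-point qHTS titration about 60 µM downward; luminescence read.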
ELG1 genotoxic – genotoxicity induction in ELG1-luciferase HEK293T cells; Potency, µM (doses to about 46 µM), inactives show top-dose activity change, positive = activation, usual class: activators; HEK293T ELG1-luciferase reporter, luminescence, 16 h; 330,000 tested, 1.3% active; note: % of control where 0% means no effect; nearly all actives have a fitted effect of over 60% in size
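Reporter readout depends on ELG1 protein level, which increases with genetic stress. After 16 hr compound exposure at 37 °C, luciferase activity was quantified using ONE-Glo.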
Rab9 prom act – activators of Rab9 promoter; Potency, µM (doses to about 9.22 µM), for the others: top-dose activation, negative = inhibition, usual class: activators; AID 485297; Huh7 Rab9 promoter-luciferase reporter, luminescence, 24 h; 320,000 tested, 2.8% active; note: % of control where 0% means no effect; nearly all actives have a fitted effect of over 60% in size
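Huh7 cells stably carrying a Rab9 promoter-luciferase reporter, 1500 cells per well in OP-MEM I with 10% FBS, treated with compound 24 hours at 37C. Luciferase activity read by luminescence after 10 minutes with Amplite reagent.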
NPC1 prom act – activators of NPC1 promoter; Huh7 NPC1 promoter luciferase reporter, 24 h; Potency, µM (highest dose often 9.22 µM), for inactives: at the top dose activation, usual class: activators; 320,000 tested, 2.4% active; AID 485313; note: % of control where 0% means no effect; nearly all actives have a fitted effect of over 60% in size
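Readout is luciferase luminescence, reflecting NPC1 promoter activation in stably transfected Huh7 cells after 24 h compound exposure at 37 °C in reduced-serum medium with 10% FBS.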
KinaseGlo FLuc – blocks Kinase-Glo luciferase, a counter-screen artifact. Q27757. Kinase-Glo luciferase, ATP luminescence, 8 min. Potency, µM (doses to about 38.3 µM), without a hit: top-dose activity change, negative = inhibition, usual class: inhibitors. 200,000 tested, 0.28% active; note: % is set by controls: 0 for no effect and ±100 for the full control effect; nearly all actives have a fitted effect of over 60% in size
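Compound is pinned into ATP-containing buffer (10 uM ATP, imidazole pH 7.2, 7 mM MgCl2). Kinase-Glo luciferase reagent is then added. Light output is recorded following an 8-min room-temperature incubation.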
SMN2 splice enh – increases expression of the SMN2 splice variant; HEK293 SMN2-luciferase splicing reporter, luminescence, 30-36 h; Potency, µM (doses to about 46.1 µM), inactives show at the highest dose activity change, positive = activation, most hits filed as activators; 210,000 tested, 2.8% active; AID 1458; note: % of control where 0% means no effect; nearly all actives have a fitted effect of over 55% in size
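qHTS luciferase splicing reporter: luminescence rises when SMN2 exon 7 is included in transfected HEK293 cells. Compound exposure lasted 30-36 h at 37C, with 4.5 mM final sodium butyrate as control, followed by a ONE-Glo read.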
Starred values were filed as active, the others as inactive; ? = inconclusive; nt = no result shown. Calls come from the whole dose curve; as a rule, active = well fitted curve in the direction sought with a large enough effect; inconclusive = small, poorly fitted or top-dose-only effect, or another doubt; inactive = no such curve, though single readings can be large; an effect the other way counts as inactive or inconclusive. Potency is the fitted concentration of half-maximal effect.

SMILES	FLuc counter	ELG1 genotoxic	Rab9 prom act	NPC1 prom act	KinaseGlo FLuc	SMN2 splice enh
COc1ccc(NC(=O)c2ccccc2NS(C)(=O)=O)cc1OC	17µM*	-3%	-5%	-5%	-1%	-4%
COCCCNC(=O)c1cccn2c(=O)c3cc4ccccc4cc3nc12	15µM*	11%	19%	27%	-4%	-33%
O=C(Nc1nc(-c2ccccc2)cs1)c1cccs1	8.5µM*	4%	3.5µM*	?	nt	nt
CC(C)(C)c1ccc(C(=O)Nc2cccc([N+](=O)[O-])c2)cc1	1.7µM*	?	2.2µM*	2.5µM*	-2%	11µM*
N/C(Cc1ccc(Cl)c(Cl)c1)=N\OC(=O)c1cccs1	-12%	0%	0%	-3%	0%	9%
Clc1cccc(-n2ncc3c(N4CCCCC4)ncnc32)c1	0.43µM*	nt	nt	nt	nt	nt
COc1ccc(-n2nnnc2SCC(=O)NC(=O)Nc2ccc3c(c2)OCCO3)cc1	19µM*	?	27%	19%	20%	-16%
Cc1ncc(CN2CCCC(C(=O)Nc3ccc(-c4cccc(F)c4)cc3)C2)n1C (stereo unspecified)	0%	-10%	11%	3%	nt	nt
Cc1nc(-c2ccc(NC(=O)/C=C\C(=O)O)cc2)cs1	9.5µM*	11%	1%	0%	-2%	14%
O=C(COc1ccc(F)cc1Br)N1CCc2ccccc21	0.76µM*	1.6µM*	0.63µM*	2.8µM*	-9%	11µM*
CC(C)[C@H](N)C(=O)N1CCC(C(=O)N[C@@H](Cc2ccccc2)C(=O)NCc2ccc(F)cc2)CC1	0%	2%	0%	0%	nt	nt
N/C(=N\OC(=O)c1ccc(F)cc1)c1ccc(Br)cc1	2.7µM*	?	?	?	-3%	19%
CN(Cc1ccccc1OCCO)CC1CCCN(CCc2ccc(Cl)cc2)C1 (stereo unspecified)	-1%	-11%	3%	11%	nt	nt
COc1ccc(C2C3=C(N=C4SCC(=O)N42)c2ccccc2CC3)cc1 (stereo unspecified)	11µM*	?	23%	29%	-13%	-5%
Cc1ccc(N2CC(C(=O)N3CCOCC3)CC2=O)cc1Cl (stereo unspecified)	-1%	-1%	5%	0%	nt	nt
COc1ccc(Cl)cc1NC(=O)NCc1cccnc1	15µM*	0%	1%	-7%	nt	nt
COc1ccc(C(c2c(C)[nH]n(-c3ccccc3)c2=O)c2c(C)[nH]n(-c3ccccc3)c2=O)cc1OC	19µM*	0%	-6%	0%	2%	2%
Cn1cc(Cl)c(C(=O)Nc2nc3ccccc3s2)n1	0.95µM*	0.46µM*	?	?	?	1.8µM*
CN(C)C(CNC(=O)c1ccc(NS(=O)(=O)c2ccc3[nH]c(=O)[nH]c3c2)cc1)c1ccccc1 (stereo unspecified)	1%	-1%	-5%	-7%	nt	nt
Cc1ccc2c(c1)C(C)CC(C)(C)N2C(=O)CN1CCN(C)CC1 (stereo unspecified)	-3%	0%	-2%	-5%	nt	nt
CC(C)n1c(NCc2nc3ccccc3n2C)nc2ccccc21	-18%	-2%	2%	0%	6%	-3%
CN1CCS/C1=C\C=C1/SC(=S)N(CC(=O)O)C1=O	13µM*	-3%	1%	-2%	-1%	0%
CC(C)c1nc(-c2ccc([N+](=O)[O-])cc2)cs1	17µM*	8%	20%	11%	0%	13%
Cc1ccccc1/C=c1\s/c(=C\C(=O)C(C)(C)C)[nH]c1=O	17µM*	-11%	-1%	-1%	-1%	-15%
Cc1ccc(C)c(NC(=O)CSc2ncc(S(=O)(=O)c3ccc(C)c(Cl)c3)c(=O)[nH]2)c1	11µM*	nt	nt	nt	nt	nt
SMILES	FLuc counter	ELG1 genotoxic	Rab9 prom act	NPC1 prom act	KinaseGlo FLuc	SMN2 splice enh
O=C(Nc1ccccc1)Nc1ccc(Oc2cccnc2)nc1	13µM*	6%	25%	27%	nt	nt
COc1ccc(C(=O)NCCOc2ccccc2Cl)c(OC)c1OC	15µM*	15µM*	3.2µM*	4.5µM*	nt	nt
C/C=C\C=C/C(=O)Nc1cccc(C2=NOC3(C2)C[C@@H](C(N)=O)N(C(=O)C2(C)CC2)C3)c1 (stereo partly specified)	15µM*	7%	4%	5%	nt	nt
Cc1cc(C(=O)OCC(=O)NC2CCC(C)CC2)c(C)o1 (stereo unspecified)	-3%	0%	0%	0%	nt	nt
CC(=O)Nc1ccc(S(=O)(=O)Nc2ccc(-c3cn4c(C)csc4n3)cc2)cc1	17µM*	nt	nt	nt	nt	nt
CCN(CC)C(=O)c1cc(-c2ccc(Br)cc2)on1	9.5µM*	?	3.2µM*	2µM*	0%	?
O/N=C/c1ccc2ccccc2c1	-20%	3%	-13%	10%	0%	nt
Cc1cc(C)c2nc(-c3ccccn3)cc(C(=O)Nn3cnnc3)c2c1	19µM*	0%	2%	-3%	0%	0%
COc1ccccc1/C=N/NC(=S)NCc1ccco1	-3%	-2%	1%	2%	nt	nt
O=C(O/N=C1/CCSc2ccccc21)c1ccccc1	0.67µM*	0%	-5%	7%	?	-12%
CC(=O)Nc1ccc(Cl)c(-c2nc3ncccc3o2)c1	1%	3%	-6%	0%	nt	nt
COc1ccc(CC(=O)Nc2cccc(-c3cn4ccccc4n3)c2)cc1	8.5µM*	-3%	23%	2%	-5%	25%
O=C(NN=C1CCC(=NNC(=O)c2ccccn2)CC1)c1ccccn1	?	?	9%	0%	-2%	nt
COc1ccccc1CNC(=O)c1cccnc1	-1%	-3%	3%	-3%	nt	nt
O=C(CSCc1ccc(F)cc1)Nc1ccccc1	-22%	9%	-2%	5%	1%	6%
Cc1ccc(NC(=O)c2cc(F)c(F)cc2Cl)nc1	8.5µM*	?	0.89µM*	1.8µM*	-8%	nt
COc1ccccc1C(=O)Nc1ccccc1N1CCN(S(C)(=O)=O)CC1	2%	-10%	-1%	-1%	1%	?
CCOc1ccccc1-n1nnnc1SCc1nc2ccccc2s1	13µM*	-4%	17%	14%	-2%	-28%
Cc1cc(N2CCOCC2)nc2ccc(NC(=O)CCC(=O)N3CCCCC3)cc12	?	?	4µM*	?	0%	8.9µM*
O=C(O)c1cc(-c2ccc3c(c2)OCO3)nc2ccc(Cl)cc12	2.4µM*	29%	29%	0%	nt	nt
CCOC(=O)c1ccc(N2C(=O)c3[nH]nc(-c4ccc(C)cc4)c3C2c2ccc(O)c(OCC)c2)cc1 (stereo unspecified)	4%	nt	nt	nt	nt	-33%
O=c1oc(-c2cccc(S(=O)(=O)N3CCOCC3)c2)nc2ccccc12	-13%	-21%	-6%	2%	-2%	10%
Nc1ccc(-c2cc(-c3cccc(N)c3)nc(-c3ccccc3)n2)cc1	0%	-2%	-7%	-1%	1%	-9%
Cc1ccc2nc3sc(C(=O)NCc4ccco4)c(N)c3cc2c1	0.85µM*	9.2µM*	2µM*	?	-3%	4.5µM*
